Hits are enriched below; roughly 12% of the tested compounds scored in any of these assays.
PostGolgi ctrl: growth inhibition of yeast control strain, primary screen, counter-screen for post-Golgi transport modulator project; 98,000 tested, 5% active; efflux-deficient yeast background strain, growth absorbance A615, 16 h; inhibition, % at 10 µM
Cav32 inh: Cav3.2 calcium influx blockers – cell-based, Fluo-4 calcium fluorescence, FDSS, MLSMR library, primary screen. 100,000 tested, 4% active. Voltage-dependent T-type calcium channel subunit alpha-1H (Homo sapiens), O95180. B-score at 10 µM. Cav3.2-expressing cells; hits give low values;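 active = single-dose well whose peak fluorescence ratio is a statistical outlier from its plate by either plate-standardised score or position-corrected B-score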
hDAT+cocaine: changed hDAT dopamine uptake under cocaine IC80, either direction, primary screen, cocaine antagonist project, cell-based, LLC-PK1 hDAT, [14C]-dopamine uptake, MLSMR; LLC-PK1 hDAT cells, [14C]-dopamine uptake with cocaine IC80; actives deviate in either direction; B-score at 10 µM; 110,000 tested, 1.3% active;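 active = Z score or B-score, a plate-position-corrected score, falls beyond the plate's 99.7% confidence bounds, in either direction; inactive = both scores lie inside the 99.7% bounds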
Target sequence (Q01959 whole entry, looked up): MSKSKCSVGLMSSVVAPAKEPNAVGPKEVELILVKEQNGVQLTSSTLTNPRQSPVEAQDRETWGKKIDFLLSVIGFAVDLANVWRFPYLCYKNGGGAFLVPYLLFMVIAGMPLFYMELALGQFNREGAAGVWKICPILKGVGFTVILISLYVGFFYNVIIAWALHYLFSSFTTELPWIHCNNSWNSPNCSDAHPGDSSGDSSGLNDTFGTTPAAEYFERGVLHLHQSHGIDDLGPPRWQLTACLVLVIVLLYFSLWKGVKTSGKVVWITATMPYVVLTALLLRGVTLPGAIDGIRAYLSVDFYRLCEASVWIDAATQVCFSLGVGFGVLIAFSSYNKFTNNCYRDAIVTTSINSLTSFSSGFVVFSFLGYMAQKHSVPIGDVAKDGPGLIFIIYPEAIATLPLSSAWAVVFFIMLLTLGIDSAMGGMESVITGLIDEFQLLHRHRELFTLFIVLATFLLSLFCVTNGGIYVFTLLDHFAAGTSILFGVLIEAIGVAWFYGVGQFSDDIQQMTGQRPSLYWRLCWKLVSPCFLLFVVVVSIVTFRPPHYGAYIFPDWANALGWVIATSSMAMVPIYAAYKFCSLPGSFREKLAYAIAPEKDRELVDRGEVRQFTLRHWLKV
D1 allo mod: D1 CRE-luciferase signal change, two-sided – cell-based, HEK293 D1, dopamine EC30, D1 allosteric modulator project, primary screen | B-score at 10 µM | dopamine EC30 potentiation; actives deviate in either direction | D(1A) dopamine receptor (Homo sapiens), P21728 | 58,000 tested, 5.9% active;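 active = luminescence count or its row- and column-corrected plate score outside the 99.7% band of the plate's sample wells, on either side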
PostGolgi yeast: phenotypic screen on post-Golgi transport, primary screen | post-Golgi transport phenotypic cell assay | inhibition, % at 10 µM | 98,000 tested, 0.9% active | AID 739, 2007;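 also: yeast cells grown in 1536-well plates; yeast grown about 18 h at 30C before absorbance read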
PLAP activator: PLAP enzyme activators, biochemical, luminescence, HTS | 96,000 tested, 1.2% active | purified PLAP enzyme, luminescent substrate read-out; hits give high values | Alkaline phosphatase, placental type (Homo sapiens), P05187 | activation fold at 20 µM; in the data active = activation fold above about 2
Large screens that a line does not name were inactive. Rule as the data show it, unless noted: active = inhibition above about 30%; inactive = the rest.

CCN(CC)S(=O)(=O)c1cc(C(=O)Nc2ccc(Cl)cn2)ccc1C	Cav32 inh -4.3
Cc1ccc(C(=O)Nc2ccc(Cl)cn2)cc1	D1 allo mod -4.1
CC1(C)CC(=O)C2=C(C1)N=c1s/c(=C/c3ccc(F)c(F)c3)c(=O)n1C2c1ccc(F)cc1 (stereo not drawn)	PostGolgi ctrl 31 (no result: D1 allo mod)
CCCCOC(=O)C1CCCC(C(=O)OCCCC)N1 (stereo not drawn)	none
O=C(CSc1nnc(-c2ccco2)o1)N1c2ccccc2CCc2ccccc21	none
O=C(CSc1nc2ccccc2[nH]1)Nc1c(F)cccc1F	none (no result: D1 allo mod)
O=C1CCN2C=Nc3cccc4ccc1c2c34	Cav32 inh -8.5 (no result: D1 allo mod)
Cc1csc(SCC(=O)Nc2ccc(Cl)cn2)n1	Cav32 inh -5.1 (no result: D1 allo mod)
Cc1ccc2cccc(NC(=O)C(F)(F)F)c2n1	none (no result: PostGolgi ctrl, PostGolgi yeast)
Cc1csc(NC(=O)c2cccc(Cn3nc(C)c(Br)c3C)c2)n1	Cav32 inh -3.7
COc1ccc(-c2cc(C(F)F)nc(-n3nc(C)cc3C)n2)cc1	PostGolgi ctrl 31
CCC(=O)Nc1cccc(-c2cn3ccsc3n2)c1	none
O=C(NCCN1CCN(c2cccc(Cl)c2)CC1)c1cccn2c(=O)c3ccccc3nc12	none (no result: PostGolgi ctrl, Cav32 inh, hDAT+cocaine, PostGolgi yeast, PLAP activator)
NC(=O)CC(NC(=O)Cc1cccc2ccccc12)c1ccc(N2CCc3ccccc3C2)c([N+](=O)[O-])c1 (stereo not drawn)	none (no result: PostGolgi ctrl, D1 allo mod, PostGolgi yeast, PLAP activator)
C=CCSc1nc2ccccc2n1C(=O)/C=C/c1cc(OC)c(OC)c(OC)c1	PostGolgi ctrl 38.4 (no result: Cav32 inh, hDAT+cocaine, D1 allo mod)
COc1ccc(S(=O)(=O)NCc2ccco2)c2ccccc12	PostGolgi ctrl 34, Cav32 inh -4.2
CCNC(=O)CSc1nc2cc(OC)c(OC)cc2c(=O)n1CCC1=CCCCC1	none (no result: PostGolgi ctrl, Cav32 inh, hDAT+cocaine, PostGolgi yeast)
COc1cc(/C=C(\C#N)c2nc3c(s2)CCCC3)ccc1O	PostGolgi ctrl 56.4 (no result: D1 allo mod)
c1ccc(Cc2nnc(-c3ccccc3)o2)cc1	Cav32 inh -5.5
COc1ccc(CNC(=O)CCc2c(C)nc3ncnn3c2C)cc1	none (no result: Cav32 inh)
Cc1nn(-c2ccccc2)c(C)c1C(=O)OCC(=O)N1CCN(S(=O)(=O)c2ccccc2)CC1	PostGolgi ctrl 96.5
CCC(C)NC(=O)CSc1ncccc1C(=O)O (stereo not drawn)	none (no result: D1 allo mod)
CCCCc1ccc(-c2nc(NC(=O)C3C4CCC(O4)C3C(=O)O)sc2C)cc1 (stereo not drawn)	none (no result: D1 allo mod)
C=CCC1(O)C(=O)N2C(=C1C(=O)N1CCOCC1)c1ccccc1CC2(C)C (stereo not drawn)	none (no result: D1 allo mod)
Cc1ccc(Cn2nnc3c(=O)[nH]c(C4CCN(S(=O)(=O)c5ccccc5)CC4)nc32)cc1	hDAT+cocaine 2.9
O=C(COc1cccc(OC(F)F)c1)Nc1ccc(SC(F)F)cc1	PostGolgi ctrl 30.8
CCOC(=O)c1cnc2c(c(C)nn2C)c1Oc1ccc(Cl)cc1	Cav32 inh -6.7 (no result: D1 allo mod)
CCCCCOC(=O)c1ccccc1C(=O)O	none
COc1ccc(NS(=O)(=O)c2c(C)cc(C)cc2C)cc1	Cav32 inh -6.1 (no result: D1 allo mod)
CC(NC(=O)CCCN1C(=O)c2ccccc2C1=O)c1ccc2c(c1)CCCC2 (stereo not drawn)	Cav32 inh -4.2 (no result: D1 allo mod)
C=C(C)C1CCC(C)=C1COC(=O)Nc1ccccc1 (stereo not drawn)	none
CC1CCCCN1Cc1nc2c(c(=O)n(C)c(=O)n2C)n1Cc1cccc2ccccc12 (stereo not drawn)	none (no result: PostGolgi ctrl, Cav32 inh, hDAT+cocaine, PostGolgi yeast, PLAP activator)
COc1ccc(-c2nnn(CCc3nn[nH]n3)n2)cc1	none (no result: PostGolgi ctrl, D1 allo mod, PostGolgi yeast, PLAP activator)
CC(Oc1ccc(-c2ccccc2)c(F)c1)c1ccn(S(=O)(=O)c2ccc(Cl)cc2)n1 (stereo not drawn)	Cav32 inh -5.1 (no result: D1 allo mod)
O=C(CCn1cnc2ccccc2c1=O)Nc1ccc(S(=O)(=O)N2CCCC2)cc1	none
CCOCCn1c(SCc2ccc(F)cc2)nc2c1c(=O)[nH]c(=O)n2C	none
COc1ccc(/C=C/C(=O)NNc2c(F)c(F)cc(F)c2F)cc1OC	none (no result: D1 allo mod)
S=C(Nc1ccccc1)Nc1nc2ccccc2n1CCOc1ccccc1	PostGolgi ctrl 32 (no result: D1 allo mod)
CC(C)C(C(=O)NCc1ccco1)N(C(=O)CNS(=O)(=O)c1ccccc1)C1CCCC1 (stereo not drawn)	none (no result: Cav32 inh)
Cc1snc(S(=O)(=O)Cc2ccccc2Cl)c1C#N	none (no result: D1 allo mod)
Cc1cc(C)nc(NC(=O)C(C)C)n1	none (no result: D1 allo mod)
O=S(=O)(Cc1ccccc1)/C1=C(\N2CCOCC2)CCCCCC1	PostGolgi ctrl 39.8
CCCn1nnc(NC(=O)COc2ccc(C3CCCCC3)cc2)n1	none
COc1cccc(NC(=O)CSc2nncn2N)c1	none
O=C(CN1CCC(n2nnc3cc(F)ccc32)CC1)Nc1ccccc1N1CCOCC1	D1 allo mod -3.13
O=C1NC(=O)/C(=C\c2ccccc2Oc2ccc(F)c(F)c2)S1	PostGolgi ctrl 43 (no result: Cav32 inh, D1 allo mod)
O=C(CCSc1nnc2scc(-c3ccccc3)n12)Nc1nc(-c2ccccc2)ns1	Cav32 inh -4.6
CCN(CC)S(=O)(=O)c1cccc(C(=O)N[C@H](C(=O)NCc2ccc(Cl)cc2)C(C)C)c1	Cav32 inh -9.8 (no result: D1 allo mod)
O=C(CSc1ncn[nH]1)NCCCc1ccccc1	none (no result: D1 allo mod)
Cc1c(NS(=O)(=O)c2cccc(C(=O)NCc3ccc(Cl)cc3)c2)c(=O)n(-c2ccccc2)n1C	PostGolgi ctrl 31 (no result: D1 allo mod)
O=C(NCCN1CCN(c2ccccc2)CC1)c1cccn2c(=O)c3cc(Cl)ccc3nc12	PostGolgi ctrl 68
COc1ccc(N(C(=O)c2ccc(Br)o2)C2C=CS(=O)(=O)C2)cc1 (stereo not drawn)	none (no result: D1 allo mod)
COc1ccc(C(C(=O)NC2CCCC2)N(Cc2ccc(C)cc2)C(=O)c2ccn[nH]2)cc1OC (stereo not drawn)	none (no result: D1 allo mod, PLAP activator)
C=CC(C)(C)c1cc2cc3ccoc3cc2oc1=O	none (no result: PostGolgi ctrl, D1 allo mod, PostGolgi yeast, PLAP activator)
Cc1ccc(NC(=O)Cc2ncc(C(F)(F)F)cc2Cl)cc1Cl	Cav32 inh -4.79 (no result: D1 allo mod)
CC1(C)CC(=O)C(C=NCCN2CCN(C(=O)C34CC5CC(CC(C5)C3)C4)CC2)=C(O)C1	none (no result: PostGolgi ctrl, PostGolgi yeast)
COc1ccc(S(=O)(=O)N2CCN(C3CCN(Cc4ccccc4)CC3)CC2)cc1	hDAT+cocaine -1.8
CCOc1cc(C2C(C#N)=C(N)OC(C)=C2C(C)=O)c(Br)c(Br)c1OC(C)C (stereo not drawn)	Cav32 inh -5.3 (no result: PostGolgi ctrl, D1 allo mod, PostGolgi yeast, PLAP activator)
C=CCn1c(SCc2ccc(C#N)cc2)nnc1-c1cccc(Cl)c1	Cav32 inh -4.92
CN1CCN(CCCNc2nc3ccccc3c3nc(-c4ccccc4)nn23)CC1	D1 allo mod 5.95 (no result: PostGolgi ctrl, Cav32 inh, hDAT+cocaine, PostGolgi yeast, PLAP activator)
COc1ccccc1N1CCN(CC(=O)c2c(C)n(C)c3ccccc23)CC1	none

Source: PubChem BioAssay
